The target in one assay is POU1 (OCT1 POU domain) (human, UniProt P14859 260-458). As to the kind of experiment: EMSA-SELEX-seq; no BOB1; 20 mM Tris-HCl pH 7.6, 140 mM NaCl, 10% glycerol, 0.5 mM EDTA, 0.05% Triton X-100, 0.1 mg/mL BSA, 0.1 mg/mL poly(dI-dC), 5 mM DTT, room temperature, 20 min; high values mean tight binding. To be noted: protein: recombinant; dsDNA, one strand shown. An outline of the steps: (§1)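 Binding preference is the percentage of sequenced 8-mers matching a motif pattern. Tagged POU-domain proteins expressed in E. coli BL21 were purified under denaturing conditions and renatured. For binding, 30 ng protein met 300 ng of a PCR-amplified double-stranded random 35-nt library, with or without 28 ng coactivator protein, in 20 μL Tris–HCl pH 7.6 binding buffer for 20 min at RT. Complex bands were cut from native 6% PAGE, eluted and PCR-amplified over four rounds, then Illumina-sequenced.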
Sequence of POU1 (OCT1 POU domain) (P14859 260-458): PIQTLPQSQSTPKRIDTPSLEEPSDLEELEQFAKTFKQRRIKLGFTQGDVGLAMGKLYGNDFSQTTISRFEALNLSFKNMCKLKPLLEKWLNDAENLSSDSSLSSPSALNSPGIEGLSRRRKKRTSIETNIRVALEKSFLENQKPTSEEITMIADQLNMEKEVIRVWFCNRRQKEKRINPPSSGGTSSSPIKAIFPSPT
(In general: Mobility shift assays separate free from complexed probe on a gel.)

Another assay addresses T1, POU2 (OCT2 POU domain) (human, UniProt P09086 175-386).
T1 sequence: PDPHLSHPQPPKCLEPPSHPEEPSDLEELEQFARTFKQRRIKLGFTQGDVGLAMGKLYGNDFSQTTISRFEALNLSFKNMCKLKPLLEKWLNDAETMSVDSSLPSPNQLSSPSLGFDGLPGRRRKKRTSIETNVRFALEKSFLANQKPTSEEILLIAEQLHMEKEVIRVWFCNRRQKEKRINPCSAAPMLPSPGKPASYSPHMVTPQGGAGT
Described as above. The settings on record: protein: recombinant; dsDNA, one strand shown. In short, it runs like this: as §1

Assay [1] addresses POU1 (OCT1 POU domain);BOB1 (OBF1, OCA-B) (human;human, UniProt P14859;Q16633 260-458;1-256, |). As to the kind of experiment: EMSA-SELEX-seq; with BOB1 (ternary complex band); 20 mM Tris-HCl pH 7.6, 140 mM NaCl, 10% glycerol, 0.5 mM EDTA, 0.05% Triton X-100, 0.1 mg/mL BSA, 0.1 mg/mL poly(dI-dC), 5 mM DTT, room temperature, 20 min; high values mean tight binding. The settings on record: protein: recombinant;recombinant; copies: 1;1; dsDNA, one strand shown. In short, it runs like this: as §1

Assay [2] deals with T2, POU2 (OCT2 POU domain);BOB1 (OBF1, OCA-B) (human;human, UniProt P09086;Q16633 175-386;1-256, |).
T2 sequence 1: T1 sequence
T2 sequence 2: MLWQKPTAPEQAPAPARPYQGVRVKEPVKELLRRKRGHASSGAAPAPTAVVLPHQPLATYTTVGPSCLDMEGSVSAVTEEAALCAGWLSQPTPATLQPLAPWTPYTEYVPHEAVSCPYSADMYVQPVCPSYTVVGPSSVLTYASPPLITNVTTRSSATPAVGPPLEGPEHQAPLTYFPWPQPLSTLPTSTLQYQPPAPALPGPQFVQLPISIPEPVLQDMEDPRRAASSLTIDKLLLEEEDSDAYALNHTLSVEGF
Described as above. The settings on record: protein: recombinant;recombinant; copies: 1;1; dsDNA, one strand shown. An outline of the steps: as §1

This passage reports binding signal results from article PMC10812921, “Transcriptional Coactivator BOB1 (OBF1, OCA-B) Modulates the Specificity of DNA Recognition by the POU-Domain Factors OCT1 and OCT2 in a Monomeric Configuration”.

For the sequence ATACAAAC, the binding signal was 0.0648 % of ANNNNAAN 8-mers in the assay with POU1 (OCT1 POU domain), 0.0512 % of ANNNNAAN 8-mers with POU2 (OCT2 POU domain), 0.0819 % of ANNNNAAN 8-mers in assay [1] and 0.0528 % of ANNNNAAN 8-mers in assay [2].

Regarding ATTGCAAG, the binding signal with POU1 (OCT1 POU domain) was 0.0271 % of ANNNNAAN 8-mers; in the assay with POU2 (OCT2 POU domain) it was 0.0397 % of ANNNNAAN 8-mers; in assay [1], 0.0336 % of ANNNNAAN 8-mers; in assay [2], 0.0363 % of ANNNNAAN 8-mers.

ACTGCAAA: the binding signal is 0.0416 % of ANNNNAAN 8-mers in the assay with POU1 (OCT1 POU domain), 0.0397 % of ANNNNAAN 8-mers with POU2 (OCT2 POU domain), 0.0535 % of ANNNNAAN 8-mers in assay [1] and 0.0264 % of ANNNNAAN 8-mers in assay [2].

On to ACGGAAAT, for which the binding signal with POU1 (OCT1 POU domain) was 0.087 % of ANNNNAAN 8-mers; with POU2 (OCT2 POU domain), 0.099 % of ANNNNAAN 8-mers; in assay [1], 0.142 % of ANNNNAAN 8-mers; in assay [2], 0.0792 % of ANNNNAAN 8-mers.

Take ATTCAAAA: the binding signal was 0.365 % of ANNNNAAN 8-mers with POU1 (OCT1 POU domain), 0.277 % of ANNNNAAN 8-mers in the assay with POU2 (OCT2 POU domain), 0.427 % of ANNNNAAN 8-mers in assay [1] and 0.278 % of ANNNNAAN 8-mers in assay [2].

For the sequence AACAAAAG, the binding signal was 0.0522 % of ANNNNAAN 8-mers with POU1 (OCT1 POU domain), 0.0518 % of ANNNNAAN 8-mers with POU2 (OCT2 POU domain), 0.0741 % of ANNNNAAN 8-mers in assay [1] and 0.0454 % of ANNNNAAN 8-mers in assay [2].

For ACTTAAAT, the binding signal with POU1 (OCT1 POU domain) is 0.0767 % of ANNNNAAN 8-mers; with POU2 (OCT2 POU domain), 0.11 % of ANNNNAAN 8-mers; in assay [1], 0.0714 % of ANNNNAAN 8-mers; in assay [2], 0.057 % of ANNNNAAN 8-mers.

Regarding ATGCCAAG, the binding signal with POU1 (OCT1 POU domain) was 0.0305 % of ANNNNAAN 8-mers; with POU2 (OCT2 POU domain), 0.0357 % of ANNNNAAN 8-mers; in assay [1] it was 0.025 % of ANNNNAAN 8-mers; in assay [2], 0.0248 % of ANNNNAAN 8-mers.

As to AGGATAAA, the binding signal with POU1 (OCT1 POU domain) was 0.0549 % of ANNNNAAN 8-mers; with POU2 (OCT2 POU domain), 0.0834 % of ANNNNAAN 8-mers; in assay [1], 0.0609 % of ANNNNAAN 8-mers; in assay [2], 0.0718 % of ANNNNAAN 8-mers.

As to ATAGTAAT, the binding signal with POU1 (OCT1 POU domain) was 0.116 % of ANNNNAAN 8-mers; with POU2 (OCT2 POU domain), 0.148 % of ANNNNAAN 8-mers; in assay [1], 0.0702 % of ANNNNAAN 8-mers; in assay [2] it was 0.0867 % of ANNNNAAN 8-mers.

For the sequence AGAGAAAT, the binding signal with POU1 (OCT1 POU domain) was 0.0679 % of ANNNNAAN 8-mers; with POU2 (OCT2 POU domain), 0.0708 % of ANNNNAAN 8-mers; in assay [1] it was 0.0753 % of ANNNNAAN 8-mers; in assay [2] it was 0.0784 % of ANNNNAAN 8-mers.

As to AGCGGAAG, the binding signal with POU1 (OCT1 POU domain) is 0.0202 % of ANNNNAAN 8-mers; with POU2 (OCT2 POU domain), 0.0196 % of ANNNNAAN 8-mers; in assay [1] it was 0.0215 % of ANNNNAAN 8-mers; in assay [2], 0.0173 % of ANNNNAAN 8-mers.

As for ATCTAAAT, the binding signal in the assay with POU1 (OCT1 POU domain) was 0.172 % of ANNNNAAN 8-mers; in the assay with POU2 (OCT2 POU domain) it was 0.227 % of ANNNNAAN 8-mers; in assay [1] it was 0.123 % of ANNNNAAN 8-mers; in assay [2] it was 0.123 % of ANNNNAAN 8-mers.

Take AGACGAAC: the binding signal with POU1 (OCT1 POU domain) is 0.0202 % of ANNNNAAN 8-mers; with POU2 (OCT2 POU domain), 0.0236 % of ANNNNAAN 8-mers; in assay [1], 0.0137 % of ANNNNAAN 8-mers; in assay [2] it was 0.0182 % of ANNNNAAN 8-mers.

Take AACACAAT: the binding signal with POU1 (OCT1 POU domain) is 0.0351 % of ANNNNAAN 8-mers; in the assay with POU2 (OCT2 POU domain), 0.0351 % of ANNNNAAN 8-mers; in assay [1], 0.0293 % of ANNNNAAN 8-mers; in assay [2] it was 0.0421 % of ANNNNAAN 8-mers.
